This is an account of results in PubChem BioAssay AID589 (National Center for Advancing Translational Sciences (NCATS), 2007).

In all, about 59,000 compounds went through this assay and about 6,200 (11%) were called active. About 9% were inconclusive and are not listed. This is one part of a sample in which actives are shown more often than they occur. Cut-off read from the data, not from the text of the source: active = max dye-equivalent concentration above about 10 nM; inconclusive = mostly about 1.1 nM to 9.6 nM; inactive = weaker than that. A structure can be active in one record and inactive in another.

This assay is described as follows: qHTS Assay for Spectroscopic Profiling in 4-MU Spectral Region. The following applies: compound autofluorescence, 340/450 nm, 4-MU equivalents; active compounds read high. A digest of the protocol: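 Compounds in 100 mM Tris, pH 8.0, sat 15 min at room temperature before fluorescence was read at 340 nm excitation/450 nm emission; a per-plate six-point 4-MU standard curve converted signals to dye-equivalent concentration at each compound concentration.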
On the technique in general: In qHTS, concentration-response curves come from the screen itself.
As for `COc1ccc(Cl)cc1S(=O)(=O)Nc1cccc(C(=O)O)c1`, the max dye-equivalent concentration result was “inactive”.

As to `Cc1nc(CNS(=O)(=O)c2cccnc2)cs1`, the max dye-equivalent concentration entry is “inactive”. `CC(=NCc1ccco1)C1=C(O)c2ccccc2C1=O`: the max dye-equivalent concentration result was “inactive”. The same measure, in the same setting: in the case of `COc1ccc(C(=O)N2CCC3(CCCN(C(c4ccccc4)c4ccccc4)C3)CC2)cc1` it was “inactive”. For the molecule `COc1ccc(N2C(=O)CCC(C(=O)N(C)C3CCCCC3)C2c2ccc(OC)c(OC)c2)cc1` (stereo not given), the max dye-equivalent concentration entry was “inactive”. Same read-out and setting: the same measure for `O=C(c1ccco1)N1CCC[C@@]2(CCN(c3ccccc3)C2)C1`: “inactive”. Consider `CC1(CCC(=O)OC2CCCCC2)OCCO1`, for which the max dye-equivalent concentration result was “inactive”. `CC1CN(C(=O)CN2C(=O)NC(C)(c3ccccc3)C2=O)CC(C)O1` (stereo not given): the max dye-equivalent concentration result was “inactive”. Still for that read-out and setting: the same measure for `CCOC(=O)N1CCN(C(=O)C2CCN(c3ncnc4c3sc3cccc(F)c34)CC2)CC1`: 18 nM (active). Regarding `Cc1cccc(Cn2c(N3CCN(c4ccccc4)CC3)nc3c2c(=O)n(C)c(=O)n3C)c1`, the max dye-equivalent concentration entry is “inactive”. The same measure, in the same setting: in the case of `O=C(CC1Nc2ccccc2NC1=O)Nc1ccccc1` (stereo not given) it was 89 nM (active); in that of `COC(=O)c1ccc(NCC(=O)c2ccccc2)cc1`, “inactive”; in that of `CCCC(=O)Nc1ccc(C(=O)NCCCn2ccnc2)cc1`, “inactive”. On to `c1n[nH]c(NCc2ccc3c(c2)OCO3)n1`, for which the max dye-equivalent concentration result is “inactive”. Turning to `COc1cccc2cc(C(C)N(CCCN3CCOCC3)C(=O)Nc3ccc(Cl)cc3)oc12` (stereo not given), the max dye-equivalent concentration entry is “inactive”. Consider `CCOC(=O)c1c(NC(=O)CCC(=O)NCc2ccco2)sc2c1CCCC2`, for which the max dye-equivalent concentration result was “inactive”. Consider `O=C(CN1CCOCC1)Nc1ccc(NC(=O)CN2CCOCC2)c(Cl)c1`, for which the max dye-equivalent concentration result was “inactive”. On the same count and under the same terms, the same measure for `COc1cccc(Cn2c(=O)cnc3cncnc32)c1`: “inactive”; for `CCC(C)(C)NC(=O)C(c1cccn1C)N(Cc1ccc(C)cc1)C(=O)Cn1nnc2ccccc21` (stereo not given): “inactive”. For the molecule `O=C(CSc1nnc(-c2ccc(NS(=O)(=O)c3ccccc3)cc2)o1)NCC1CCCO1` (stereo not given), the max dye-equivalent concentration entry was “inactive”. On the same count and under the same terms, the same measure for `NC(=O)C1CCN(C2OC(=O)c3ccccc32)CC1` (stereo not given): “inactive”; for `CCOC(=O)c1ccc(COC(=O)c2cc(=O)[nH]c3ccccc23)o1`: 33 nM (active). As to `NC(=S)c1ccc(C(N)=S)o1`, the max dye-equivalent concentration entry was “inactive”. Turning to `O=C(O)Cc1ccc(-c2ccccc2)cc1`, the max dye-equivalent concentration is 49 nM (active) and the outcome was inactive. In the case of `CC1=C(C(=O)OC2CCCCC2)C(c2cccnc2)n2ncnc2N1` (stereo not given), the max dye-equivalent concentration entry is “inactive”. On to `c1ccc2c(NCC3CCCO3)nc(-c3ccncc3)nc2c1` (stereo not given), for which the max dye-equivalent concentration result is “inactive”.

For the molecule `CC(C)C(=O)N1c2ccccc2NC2=C(C(=O)CCC2)C1c1ccc(N(C)C)cc1` (stereo not given), the max dye-equivalent concentration result is “inactive”. The same measure, in the same setting: in the case of `Cn1c(=O)c2c(nc(NCCc3ccccc3)n2Cc2ccccc2)n(C)c1=O` it was “inactive”; in that of `CCOC(=O)CSc1nc2c(c(=O)n(Cc3ccccc3Cl)c(=O)n2C)n1C`, “inactive”; in that of `CN1C(=O)c2ccc(NC(=O)c3c(F)c(F)c(F)c(F)c3F)cc2C1=O`, 98 nM (active). In the case of `Fc1ccccc1OCCSc1nc2ccccc2o1`, the max dye-equivalent concentration result was “inactive”.

On to `COc1ccc(-c2nc(-c3ccccc3)no2)c(OC)c1`, for which the max dye-equivalent concentration entry was “inactive”.

As for `CCC1(C)Cc2c(sc3nc4n(c(=O)c23)CCCS4)CO1` (stereo not given), the max dye-equivalent concentration is 47 nM (active). As for `CCn1nc(C(=O)OCC(=O)N2c3ccccc3CC2C)c2ccccc2c1=O` (stereo not given), the max dye-equivalent concentration entry was “inactive”. The same measure, in the same setting: in the case of `O=c1cc(CO)oc(CN2CCC(Cc3ccccc3)CC2)c1O` it was “inactive”; in that of `COc1c(C(=O)N2CCCC2)ccc2ccccc12`, “inactive”.

`COC(=O)[C@@H](NC(=O)NCc1cccc(OC)c1)C(C)C`: the max dye-equivalent concentration entry was “inactive”. Regarding `Cc1cc(Cl)ccc1OCC(=O)Oc1c(Cl)c(Cl)c(Cl)c(Cl)c1Cl`, the max dye-equivalent concentration entry was “inactive”. For `Cn1nnc(NC(=O)CSc2ncn[nH]2)n1`, the max dye-equivalent concentration result was “inactive”. `COC(=O)c1cnn2c(C(F)(F)F)cc(-c3ccco3)nc12`: the max dye-equivalent concentration is 970 nM (active). Consider `CCOC(=O)c1cc2ccccc2nc1C`, for which the max dye-equivalent concentration entry is “inactive”. Take `COC(=O)c1ccc(Oc2nc(Nc3ccc(F)cc3)nc(N3CCCC3)n2)cc1`: the max dye-equivalent concentration entry was “inactive”.

Turning to `CCOC(=O)c1c(NC(=O)CSc2nnc(Cc3csc(N)n3)n2C)sc(C)c1C`, the max dye-equivalent concentration entry was “inactive”. The same measure, in the same setting: the same measure for `O=C(NCCc1ccccn1)c1ccc(COc2ccccc2)o1`: “inactive”; for `CCOc1ccccc1-n1c(SCC(=O)N2CCCC2)nnc1-c1ccoc1C`: “inactive”; for `FC(F)(F)c1cc(-c2cccs2)nc(NCc2ccco2)n1`: 20 nM (active). Turning to `CCN1CCN(c2ncnc3c2oc2nc(C)c4c(c23)CC(C)(C)OC4)CC1`, the max dye-equivalent concentration entry was “inactive”. For `NC1(C(=O)OCc2ccccc2)CCCC1`, the max dye-equivalent concentration entry was “inactive”. For `O=C1NC(=O)[C@@](Cc2ccccc2)(c2cccnc2)N1`, the max dye-equivalent concentration result is “inactive”. For `CCC(=O)Nc1nc(OC)cc(OC)n1`, the max dye-equivalent concentration entry was “inactive”.

Turning to `CN1CCc2c(sc3c2c(NCc2ccco2)nc2nnnn23)C1`, the max dye-equivalent concentration was 380 nM (active). Take `N#Cc1c(N)n(CCOC(=O)c2ccc(Cl)cc2)c2nc3ccccc3nc12`: the max dye-equivalent concentration was 600 nM (active). As for `O=C(Oc1ccc2c(c1)CN(Cc1ccccc1)CO2)c1ccccc1`, the max dye-equivalent concentration result is “inactive”. With `COc1cccc(N(CC(=O)NC2CCCC2)C(=O)Cn2nnc(-c3ccc(C)cc3)n2)c1`, the max dye-equivalent concentration result is “inactive”.
